For 16 compounds, Potency, activity change, negative = inhibition and activity, negative = inhibition results are on record in PubChem BioAssay (NCATS).

Unmarked numbers belong to inactive results. Results filed as inconclusive are left out. Active and inactive are the calls of the source. Unless noted, calls follow the shape of the dose curve; as a rule, active = well fitted curve in either direction with a large enough effect (not every such curve was filed as active); inconclusive = small, poorly fitted or top-dose-only effect, or another doubt; inactive = flat fitted curve, though single readings scatter. Where only a bound is given, the exact number is not on record here.

Assay [1] deals with Lysosomal acid glucosylceramidase (Homo sapiens) (UniProt P04062). Put plainly: Glucocerebrosidase-p2 (AID 348; in the data active = potency below about 10 µM; also: potency is read from the fitted curve at half-maximal effect). To be noted: purified GBA, blue fluorogenic substrate, 40 min. The method, boiled down:
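Compounds titrated from 0.6 nM upwards against 0.2 nM enzyme in pH 5.9 citric acid/KH2PO4, taurocholate, tween-20; blue fluorogenic substrate 80 uM, 40 min room temperature, stopped and read Ex 365/Em 440 for AC50.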

The nature of assay [2]: AP1 Signaling Pathway (AID 357). Also: % is scaled to controls: 0 for no effect and ±100 for the full control effect. To be noted: ME-180 AP-1-bla reporter, EGF-induced, beta-lactamase ratio, 5 h; at 7.69 µM (top of the series) unless noted. The method, boiled down: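 AP-1-bla ME-180 cells with beta-lactamase reporter under AP-1 response element, stimulated with EC50 EGF; compounds titrated, 5 hours at 37 degrees Celsius. CCF4 read at 460/530 nm ratio; positive and negative modulators judged by AC50.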

The target in assay [3] is Cytochrome P450 1A2 (Homo sapiens) (UniProt P05177). As to the kind of experiment: p450-cyp1a2 (AID 410; calls by dose curve; also: potency is read from the fitted curve at half-maximal effect;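 as to activity change, negative = inhibition: -100% = full effect of reference inhibitor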). To be noted: recombinant CYP1A2, luciferin-ME demethylation, luminescence; series mostly up to 11.4 µM. The method, boiled down: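 Luminescent readout of luciferin formed from Luciferin-ME by human CYP1A2; data normalized against complete inhibition by 57 uM furafylline. Enzyme 20nM, substrate 100uM at Km, 100mM KPO4 buffer, 60 min reaction at room temperature.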

The nature of assay [4]: NFAT Signaling Pathway (AID 444).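 Also: carbachol stimulus at about its EC50 of 1 µM final; % is scaled to controls: 0 for no effect and ±100 for the full control effect.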 To be noted: Jurkat NFAT-bla M1, carbachol, beta-lactamase ratio, 5 h; at 7.69 µM (top of the series) unless noted. The method, boiled down: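 Jurkat cells carrying an NFAT-driven β-lactamase reporter and co-transfected muscarinic M1 receptor were treated with compound plus carbachol (1 uM final, an EC50 level) for 5 h at 37 °C. CCF4 loading followed for 1 h at RT; 460/530 nm ratio gave %activity.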

The nature of assay [5]: Stat Signaling Pathway (AID 446).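 Also: ME-180 cervical cancer cells given 40 pM IL-6 alongside compound; SIE-controlled beta-lactamase reporter measured as 460/530 nm FRET emission ratio; % is scaled to controls: 0 for no effect and ±100 for the full control effect.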 To be noted: ME-180 SIE beta-lactamase reporter, IL-6 stimulated, 5 h; at 7.69 µM (top of the series) unless noted. In short, it runs like this:
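Reporter line: ME-180 cervical carcinoma, SIE-beta-lactamase. Treatment: compound with 40 pM IL-6, 5 hrs, 37 C, in low-serum OPTI-MEM with 10 mM HEPES pH 7.3. Detection: 460/530 nm fluorescence.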

For assay [6], the target named is Glucocorticoid receptor (Homo sapiens) (UniProt P04150). Put plainly: GR-GFP Redistribution (AID 450;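 active = compounds whose dose series gives a full or clear partial fitted curve of increased nuclear translocation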; also: potency is read from the fitted curve at half-maximal effect). To be noted: U2OS GR-GFP nuclear translocation, laser cytometry, 2 h.
Assay [7] shares this target. Put plainly: GR-EFC Redistribution (AID 451; calls by dose curve; also: potency is read from the fitted curve at half-maximal effect). To be noted: CHO-K1 GR-EFC translocation, beta-gal luminescence, 2 h. The method, boiled down:
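CHO-K1 cells stably expressing nuclear-localized β-gal enzyme acceptor and GR fused C-terminally to the enzyme donor fragment; ligand-driven nuclear translocation restores β-gal by complementation. Compounds titrated up to 46 uM final, 2 h at 37 °C; luminescence read.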

Assay [8] has as its target Mitogen-activated protein kinase 10 (Mus musculus) (UniProt Q61831). Put plainly: JNK3 AlphaScreen Assay (AID 530).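 Also: kinase came from lysate of stimulated human HepG2 cells; signal reports phosphorylation of biotinylated GST-cJun 1-79 at Ser73 with 10 µM ATP; % is scaled to controls: 0 for no effect and ±100 for the full control effect.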 The settings on record: JNK3 lysate, c-Jun phosphorylation; series mostly up to 11.4 µM. The method, boiled down: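 Inhibitors reduce antibody binding to phosphorylated biotin-cJun, lowering AlphaScreen luminescence. Lysates from HepG2 cells pre-activated by IL-1beta plus TNF-alpha supplied JNK3; compounds were titrated.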

Assay [9] addresses 3',5'-cyclic-AMP phosphodiesterase 4B (Homo sapiens) (UniProt Q07343). Put plainly: qHTS Assay for Inhibitors of PDE-IV (AID 607; active = well fitted activation curve with a large enough effect in the main read-out, with a control signal flat, not every such curve was filed as active; also: % of control where 0% means no effect). To be noted: HEK293 ACTOne CNG channel cells, membrane potential fluorescence; series mostly up to 22.9 µM. In short, it runs like this:
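Cell-based read-out of cAMP via a modified cyclic nucleotide-gated channel and membrane potential dye (535/590 nm) in HEK293 cells expressing PDE4 endogenously. Compounds tested up to 22.9 uM final; 100 uM RO 20-1724 reference.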
Background: qHTS replaces the single test concentration by a dilution series.

Sequence of 3',5'-cyclic-AMP phosphodiesterase 4B (Homo sapiens) (Q07343 whole entry, looked up): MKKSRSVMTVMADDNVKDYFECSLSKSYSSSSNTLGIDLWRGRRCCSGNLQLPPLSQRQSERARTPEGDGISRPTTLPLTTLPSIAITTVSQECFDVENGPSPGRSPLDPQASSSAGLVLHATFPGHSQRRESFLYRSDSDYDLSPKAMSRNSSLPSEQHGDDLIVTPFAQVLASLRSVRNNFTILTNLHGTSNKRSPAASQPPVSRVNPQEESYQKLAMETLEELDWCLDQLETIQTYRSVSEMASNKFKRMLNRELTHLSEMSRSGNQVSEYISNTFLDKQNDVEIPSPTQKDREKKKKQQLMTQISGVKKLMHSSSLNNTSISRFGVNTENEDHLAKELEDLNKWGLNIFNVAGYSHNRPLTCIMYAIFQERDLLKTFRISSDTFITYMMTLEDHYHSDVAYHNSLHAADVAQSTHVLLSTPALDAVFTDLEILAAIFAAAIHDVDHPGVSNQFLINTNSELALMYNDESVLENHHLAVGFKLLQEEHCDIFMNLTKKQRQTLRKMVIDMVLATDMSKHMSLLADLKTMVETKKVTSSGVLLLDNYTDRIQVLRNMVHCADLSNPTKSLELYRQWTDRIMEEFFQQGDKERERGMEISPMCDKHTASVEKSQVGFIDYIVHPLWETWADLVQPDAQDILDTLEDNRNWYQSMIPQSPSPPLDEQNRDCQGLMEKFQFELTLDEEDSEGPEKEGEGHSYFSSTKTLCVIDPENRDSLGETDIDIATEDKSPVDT
Sequence of Cytochrome P450 1A2 (Homo sapiens) (P05177 whole entry, looked up): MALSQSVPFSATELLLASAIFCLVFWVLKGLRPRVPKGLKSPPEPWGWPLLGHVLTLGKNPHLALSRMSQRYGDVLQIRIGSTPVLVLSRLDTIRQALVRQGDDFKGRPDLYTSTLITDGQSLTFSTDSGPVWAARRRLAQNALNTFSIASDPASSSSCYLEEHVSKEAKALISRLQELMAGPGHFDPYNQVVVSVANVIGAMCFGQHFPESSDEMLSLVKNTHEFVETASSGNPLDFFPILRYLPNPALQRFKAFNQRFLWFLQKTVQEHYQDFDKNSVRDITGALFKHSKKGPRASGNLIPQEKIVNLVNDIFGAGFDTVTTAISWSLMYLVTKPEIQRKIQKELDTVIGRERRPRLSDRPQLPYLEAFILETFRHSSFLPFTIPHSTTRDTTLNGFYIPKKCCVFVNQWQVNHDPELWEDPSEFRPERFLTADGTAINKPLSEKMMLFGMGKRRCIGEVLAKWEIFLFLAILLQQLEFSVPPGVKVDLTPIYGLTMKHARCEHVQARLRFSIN
Sequence of Glucocorticoid receptor (Homo sapiens) (P04150 whole entry, looked up): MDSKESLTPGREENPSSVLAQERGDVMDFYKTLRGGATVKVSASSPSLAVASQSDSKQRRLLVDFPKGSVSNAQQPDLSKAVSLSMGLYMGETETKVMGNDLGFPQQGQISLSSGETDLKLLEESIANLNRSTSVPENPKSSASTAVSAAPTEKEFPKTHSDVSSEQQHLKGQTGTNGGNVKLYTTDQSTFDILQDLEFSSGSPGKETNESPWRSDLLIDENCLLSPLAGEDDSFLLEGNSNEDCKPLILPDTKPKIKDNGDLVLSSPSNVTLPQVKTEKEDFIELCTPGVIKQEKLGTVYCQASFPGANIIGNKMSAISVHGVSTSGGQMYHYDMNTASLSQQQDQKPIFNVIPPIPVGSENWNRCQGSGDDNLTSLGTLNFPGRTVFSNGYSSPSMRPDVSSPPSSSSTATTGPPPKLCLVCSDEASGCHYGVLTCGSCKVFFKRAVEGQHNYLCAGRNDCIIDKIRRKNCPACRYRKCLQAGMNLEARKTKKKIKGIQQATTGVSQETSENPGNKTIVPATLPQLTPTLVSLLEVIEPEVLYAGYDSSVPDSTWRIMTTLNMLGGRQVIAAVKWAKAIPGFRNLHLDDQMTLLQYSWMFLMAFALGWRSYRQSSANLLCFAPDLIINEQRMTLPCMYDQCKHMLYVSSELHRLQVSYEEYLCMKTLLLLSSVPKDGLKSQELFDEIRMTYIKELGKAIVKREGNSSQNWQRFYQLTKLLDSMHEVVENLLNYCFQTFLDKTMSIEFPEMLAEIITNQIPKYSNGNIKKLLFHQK
Sequence of Lysosomal acid glucosylceramidase (Homo sapiens) (P04062 whole entry, looked up): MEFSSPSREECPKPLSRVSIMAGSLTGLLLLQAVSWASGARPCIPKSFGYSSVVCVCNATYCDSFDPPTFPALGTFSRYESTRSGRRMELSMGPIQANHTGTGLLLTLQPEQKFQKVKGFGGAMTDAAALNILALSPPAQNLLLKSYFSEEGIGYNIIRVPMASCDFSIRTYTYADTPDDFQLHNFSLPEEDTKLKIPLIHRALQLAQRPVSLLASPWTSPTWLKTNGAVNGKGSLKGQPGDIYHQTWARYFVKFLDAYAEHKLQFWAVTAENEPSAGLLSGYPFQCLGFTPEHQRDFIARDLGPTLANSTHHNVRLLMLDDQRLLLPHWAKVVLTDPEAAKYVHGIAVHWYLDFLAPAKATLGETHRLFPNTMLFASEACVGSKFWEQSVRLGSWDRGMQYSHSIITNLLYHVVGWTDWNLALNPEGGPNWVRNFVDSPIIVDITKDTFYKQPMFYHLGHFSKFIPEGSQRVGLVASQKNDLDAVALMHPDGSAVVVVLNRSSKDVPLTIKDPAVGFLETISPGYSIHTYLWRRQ

Regarding `N#C/C(=C\Nc1ccccn1)C(=O)C1CC1`, the Potency in [1] was greater than 11.4 µM; in assay [3], 1.26 µM (active); in [6], greater than 46 µM; in [7], greater than 9.22 µM. Further, the activity change, negative = inhibition in assay [2] is 7.75%; in assay [4], 5.1%. Also, in assay [5], the activity, negative = inhibition was 1.86%. The Potency result in assay [8] and in [9] was “inactive” in each case.
As to `O=C(O)CSc1cc(-c2ccccc2)nc2ccccc12`, the Potency is greater than 11.4 µM in assay [1], greater than 46 µM in assay [6] and greater than 9.22 µM in assay [7]. In addition, the activity change, negative = inhibition in assay [2] is 4.39%; in [3], -4.7% [at 2.29 µM]; in assay [4], 10.2%. In assay [5], the activity, negative = inhibition is -6.65%. Also, the Potency entry in [8] and in assay [9] was “inactive” in each case.
For `Nc1cccc2cc(S(=O)(=O)Nc3ccc(C(=O)O)cc3)ccc12`, the Potency in [1] is greater than 11.4 µM; in assay [6], greater than 46 µM; in assay [7], greater than 9.22 µM. The results for the activity change, negative = inhibition in assay [2] and in assay [4] were -0.623% and 12.7%, respectively. Further, the Potency entry in assay [3], in [8] and in assay [9] was “inactive” each time. Moreover, in assay [5], the activity, negative = inhibition was -1.24%.
Regarding `Cc1nc2cccc([N+](=O)[O-])c2n1CCCN(C)C`, the values for the Potency in assay [1], in [6] and in assay [7] were greater than 11.4 µM, greater than 46 µM and greater than 9.22 µM, respectively. For the same compound, the activity change, negative = inhibition in assay [2] is 11.7%; in assay [4], 12.7%. Also, the Potency entry in [3], in [8] and in assay [9] was “inactive” in each case. The activity, negative = inhibition in assay [5] is 9.88%.
Consider `NC(=O)NC(=O)[C@H]1CCCC[C@@H]1C(=O)O`, for which the Potency in assay [1] was greater than 11.4 µM; in assay [6] it was greater than 46 µM; in [7] it was greater than 9.22 µM. Moreover, the activity change, negative = inhibition is 7.05% in assay [2] and -5.46% in [4]. Also, the Potency result in [3], in assay [8] and in assay [9] was “inactive” in each case. In addition, the activity, negative = inhibition in assay [5] was 17.8%.
Turning to `NC(=S)SCCC(=O)O`, the Potency in assay [1] is greater than 11.4 µM; in assay [3], 1.58 µM (active); in assay [6] it was greater than 46 µM; in assay [7], greater than 9.22 µM. The activity change, negative = inhibition in assay [2] was 11.1%; in [4], 14.5%. Further, in assay [5], the activity, negative = inhibition was 14.5%. Also, the Potency entry in assay [8] and in [9] was “inactive” throughout.
For `Cc1cc(Cc2cc(C)c(N)cc2N)c(N)cc1N`, the Potency in assay [1] is greater than 11.4 µM; in assay [3] it was 2 µM (active); in assay [6] it was greater than 46 µM; in [7], greater than 9.22 µM. For the same compound, the activity change, negative = inhibition was -4.79% in assay [2] and -1.81% in assay [4]. The activity, negative = inhibition in [5] was 1.49%. Moreover, the Potency result in assay [8] and in [9] was “inactive” in each case.
On to `C=C(C)CNCCN`, for which the Potency in assay [1] was greater than 11.4 µM; in [6], greater than 46 µM; in assay [7] it was greater than 9.22 µM. In addition, the activity change, negative = inhibition in assay [2] was 0.933%; in assay [3] it was 2.2% [at 2.29 µM]; in [4], 17.5%. The activity, negative = inhibition in assay [5] was 8.28%. Moreover, the Potency result in assay [8] and in assay [9] was “inactive” throughout.
`COc1cc2ccc([C@H](C)NCC#N)cc2cc1OC`: the Potency is greater than 11.4 µM in assay [1], 0.501 µM (active) in [3], greater than 46 µM in [6] and greater than 9.22 µM in [7]. For the same compound, the activity change, negative = inhibition in assay [2] was -11.4%; in [4], 9.37%. For the same compound, the activity, negative = inhibition in assay [5] is -0.292%. Further, the Potency result in assay [8] and in [9] was “inactive” each time.
In the case of `NC(N)=NC(N)=Nc1ccc(S(=O)(=O)O)cc1`, the figures for the Potency in assay [1], in [6] and in assay [7] were greater than 11.4 µM, greater than 46 µM and greater than 9.22 µM, respectively. The results for the activity change, negative = inhibition in assay [2] and in [4] were 1.18% and 0.0165%, respectively. The Potency entry in assay [3], in assay [8] and in assay [9] was “inactive” in each case. The activity, negative = inhibition in [5] is -0.308%.
On to `N[C@@H](Cc1nn[nH]n1)C(=O)O`, for which the Potency was greater than 11.4 µM in assay [1], greater than 46 µM in assay [6] and greater than 9.22 µM in assay [7]. For the same compound, the figures for the activity change, negative = inhibition in assay [2] and in assay [4] were -0.568% and -5.25%, respectively. Also, the Potency entry in [3], in assay [8] and in assay [9] was “inactive” each time. The activity, negative = inhibition in [5] was 10.9%.
Turning to `CCOC(=O)C(C)(C)[C@H](O)C(C)C`, the Potency in assay [1] is greater than 11.4 µM; in assay [6], greater than 46 µM; in assay [7], greater than 9.22 µM. Also, the activity change, negative = inhibition in assay [2] is -4.38%; in assay [4] it was 6.94%. The Potency entry in assay [3], in [8] and in assay [9] was “inactive” throughout. For the same compound, the activity, negative = inhibition in assay [5] was -3.53%.
Take `O=C(O)[C@@H]1Cc2c([nH]c3ccccc23)[C@@H](CCCCO)N1`: the Potency in [1] is greater than 11.4 µM; in [6] it was greater than 46 µM; in [7], greater than 9.22 µM. For the same compound, the activity change, negative = inhibition is -12.4% in assay [2], -9.6% [at 2.29 µM] in assay [3] and 3.55% in assay [4]. In addition, in assay [5], the activity, negative = inhibition is -0.601%. Besides, the Potency result in assay [8] and in assay [9] was “inactive” throughout.
Turning to `CSc1ncnc2c1ncn2[C@@H]1O[C@@H](CO)[C@H](O)O[C@@H]1O`, the figures for the Potency in [1], in [6] and in assay [7] were greater than 11.4 µM, greater than 46 µM and greater than 9.22 µM, respectively. In addition, the activity change, negative = inhibition in [2] is -6.79%; in assay [3] it was -5.2% [at 2.29 µM]; in assay [4] it was 22.2%. The activity, negative = inhibition in [5] is 22.9%. The Potency result in assay [8] and in assay [9] was “inactive” in each case.
With `O=C(O)c1ccc([N+](=O)[O-])c(P(=O)(O)O)c1`, the Potency in [1] was greater than 11.4 µM; in assay [6], greater than 46 µM; in assay [7], greater than 9.22 µM. The activity change, negative = inhibition was -2.71% in assay [2] and 12.7% in assay [4]. For the same compound, the Potency entry in assay [3], in assay [8] and in [9] was “inactive” each time. In addition, in assay [5], the activity, negative = inhibition was -0.293%.
In the case of `Cn1c(C[C@@H](O)c2nc3ccccc3n2C)nc2ccccc21`, the figures for the Potency in assay [1], in [6] and in [7] were greater than 11.4 µM, greater than 46 µM and greater than 9.22 µM, respectively. Also, the activity change, negative = inhibition was 11.7% in [2], -2.6% [at 2.29 µM] in assay [3] and 13.3% in assay [4]. Further, the activity, negative = inhibition in [5] was 8.01%. Further, the Potency result in assay [8] and in assay [9] was “inactive” each time.
